Compound activity as filed in PubChem.
The list is not random: actives were taken first. Their share in the collection is about 3.9%.
SARS 3CLpro inh – SARS-CoV 3CLpro protease inhibition; inhibition, % at 6 µM; 0.14% of 290,000 active; AID 1706; P0C6X7; recombinant SARS-CoV 3CLpro, quenched FRET peptide cleavage; in the data active means inhibition above about 12%
Anthrax LF prot – inhibitors of Bacillus anthracis lethal factor protease; P15917; multiplex microsphere protease cleavage assay, LF; inhibition, % at 10 µM; 0.12% of 360,000 active; further: plate controls were buffer without enzyme for full effect and enzyme alone for no effect
Target sequence (P15917 whole entry, looked up): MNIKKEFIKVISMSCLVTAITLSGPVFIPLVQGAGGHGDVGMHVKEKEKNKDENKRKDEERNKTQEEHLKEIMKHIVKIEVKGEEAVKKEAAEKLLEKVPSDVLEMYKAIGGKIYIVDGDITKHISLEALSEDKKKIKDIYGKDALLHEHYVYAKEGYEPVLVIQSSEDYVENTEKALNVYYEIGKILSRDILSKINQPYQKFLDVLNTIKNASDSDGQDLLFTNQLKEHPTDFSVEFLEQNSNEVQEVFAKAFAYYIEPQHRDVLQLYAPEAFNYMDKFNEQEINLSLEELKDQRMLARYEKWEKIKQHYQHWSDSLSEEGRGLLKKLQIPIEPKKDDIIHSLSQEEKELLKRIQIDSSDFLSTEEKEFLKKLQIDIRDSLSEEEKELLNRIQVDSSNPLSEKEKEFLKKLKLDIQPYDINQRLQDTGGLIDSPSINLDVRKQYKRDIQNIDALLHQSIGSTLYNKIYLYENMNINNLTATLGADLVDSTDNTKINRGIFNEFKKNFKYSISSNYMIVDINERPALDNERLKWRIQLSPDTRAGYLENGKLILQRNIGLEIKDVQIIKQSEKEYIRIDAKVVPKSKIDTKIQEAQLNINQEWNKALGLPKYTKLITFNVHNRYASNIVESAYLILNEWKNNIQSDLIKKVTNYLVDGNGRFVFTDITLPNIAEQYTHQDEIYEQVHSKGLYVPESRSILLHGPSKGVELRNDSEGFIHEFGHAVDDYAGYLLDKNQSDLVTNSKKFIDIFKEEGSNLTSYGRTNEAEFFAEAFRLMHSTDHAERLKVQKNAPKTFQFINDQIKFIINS
BoNT F protease – BoNT F light chain protease inhibition; Multiplex microsphere protease cleavage assay, flow cytometry; inhibition, % at 10 µM; 0.22% of 360,000 active; AID 588497; in the data active means inhibition above about 35%, passing the limit was not always enough; inconclusive means no clear call, values can overlap the other calls; further: plate controls were buffer without enzyme for full effect and enzyme alone for no effect
Autofluor counter – flagged as autofluorescent in microsphere protease counterscreen. AID 624483. fluorescence intensity (test concentration not listed). compound autofluorescence counterscreen, microsphere flow cytometry; stronger effect = higher value. 3.1% of 360,000 active; in the data active means fluorescence intensity above about 16000; inconclusive means no clear call, values can overlap the other calls
CCHF vOTU inh – CCHFV vOTU protease inhibition; Pep-AMC fluorescence; inhibition, % at 11.5 µM; 0.55% of 370,000 active; AID 651958; in the data active means inhibition above about 30%; further: 0% = vehicle wells with enzyme and 100% = no enzyme wells
BoNT-A LC inh2 – blocks Botulinum neurotoxin A light chain protease; inhibition, % at 10 µM; 0.17% of 360,000 active; AID 588499; multiplex microsphere protease substrate cleavage, flow cytometry; further: plate controls were buffer without enzyme for full effect and enzyme alone for no effect
The depositor's hits bear a star; ? = inconclusive; . = no result given; ! = not active in a repeat. Unless noted, no stated cut-off is given here; in the data, active means inhibition above about 30%; inconclusive means no clear call, values can overlap the other calls; inactive means below that.

SMILES	SARS 3CLpro inh	Anthrax LF prot	BoNT F protease	Autofluor counter	CCHF vOTU inh	BoNT-A LC inh2
Cc1ccc(NC(=S)NNC(=O)c2ccco2)cc1	-4	0	2	21506*	-3	2
CCN(CC)c1ccc(/C=C/c2ccc3ccc(OC)cc3[n+]2CC)cc1	-8	-4	-111	3250	1	60*
Cc1cc(C(=O)NCCCOC(C)C)c2ccccc2n1	-2	1	2	22118*	-17	0
O=C(Nc1ccc(Cl)cc1C(=O)NCc1cccnc1)c1ccco1	1	-4	2	23145*	-11	?
COC(=O)[C@]12C[C@H](CC(=O)N3CCSCC3)C(=O)N(Cc3ccco3)C1=C[C@H](COCc1ccccc1)O[C@@H]2C	.	.	.	.	4	.
CCn1c(SCC(=O)N2CCc3ccccc3C2)nc2c1c(=O)n(C)c(=O)n2C	4	-3	10	9429	-6	1
COC(=O)C1CN(Cc2ccc(C)cc2)CCS(=O)(=O)N1Cc1cn(Cc2ccc(OC)cc2)nn1 (centres undefined)	.	.	.	.	5	.
COc1cccc(OC)c1OCCCSc1nc(C)cc(=O)[nH]1	-7	-1	4	22471*	-3	3
Cc1c(NC(=O)c2cc(-n3cnnc3)ccc2Cl)cccc1-c1nc2ccccc2o1	-3	-6	-19	2147	-7	0
Cc1c(Br)cc(C(=O)NC2CCCCC2)c(C)c1C	4	0	-2	23067*	0	?
O=C(O)c1ccc(N=Nc2c(O)[nH]c3ccc(Br)cc23)cc1	1	11	9	3679	19	3
CCOC(=O)[C@@]12CCC3=C1N(CCC3)C(=O)[C@H](CC(=O)N1CCN(C(=O)C3CC3)CC1)C2	.	.	.	.	-8	.
COC(=O)[C@]12C[C@H](CC(=O)N3CCOCC3)C(=O)N(Cc3cccc4ccccc34)C1=C[C@H](C(C)C)O[C@@H]2C1CC1	.	.	.	.	5	.
Cc1ccc(C(O)P(=O)(OCc2ccccc2)c2ccc(N(C)C)cc2)cc1 (centres undefined)	0	-1	?	3442	-1	-6
O=C(CCCN1C(=O)c2ccccc2C1=O)Nc1ccc(S(=O)(=O)N2CCCCC2)cc1	-3	0	-14	11121	3	0
O=C(Oc1ccc(Cl)cc1)c1ccc(N2CCOCC2)c([N+](=O)[O-])c1	-1	0	-3	2498	4	0
CCOc1ccc(-n2c(SCc3cccc4ccccc34)nnc2-c2ccc(C)cc2)cc1	.	.	.	.	12	.
Nc1c(C(=O)NCC(O)c2ccccc2)cnn1-c1ccccc1 (centres undefined)	.	.	.	.	-6	.
COc1ccc(CNCC(O)(c2ccccc2)c2ccc(Cl)cc2)cc1 (centres undefined)	3	2	-14	9814	3	0
CCOC(=O)C1=CCN(S(=O)(=O)c2ccccc2Br)C1c1ccc(Cl)cc1 (centres undefined)	.	.	.	.	7	.
COc1ccc(CN(CCN2CCOCC2)C(=O)c2cccc(F)c2F)cc1OC	.	.	.	.	-5	.
Cc1ccccc1S(=O)(=O)N1CCCc2nc(-c3ccc(Br)cc3)ccc21	.	.	.	.	-15	.
COc1ccc(/C=N/N2CCN(c3ccccc3OC)CC2)cc1OC	0	-5	-1	16494*	-8	?
COc1ccc(-n2nc(C(=O)NCC(=O)NCc3ccco3)c3ccccc3c2=O)cc1	2	-2	-4	5918	-6	0
O=C(CCCCCNS(=O)(=O)c1ccc(Br)cc1)NCCN1CCOCC1	-4	-1	-3	9752	-21	0
SMILES	SARS 3CLpro inh	Anthrax LF prot	BoNT F protease	Autofluor counter	CCHF vOTU inh	BoNT-A LC inh2
Cc1ccc(N(CC(=O)N2CCOCC2)S(C)(=O)=O)cc1	4	-2	1	4114	5	1
CCOC(=O)[C@]12CCCCC/C=C\1N(CCc1ccc(Cl)cc1)C(=O)[C@H]2CC(=O)N1CCCCC1	.	.	.	.	10	.
S=C(NCCc1ccccc1)N1Cc2cc(-c3ccccc3)ccc2-n2nncc2C1	.	12	6	5567	6	5
CN(C)CCN(C)Cc1c2ccccc2c(CN(C)CCN(C)C)c2ccccc12	-4	-7	3	2999	-1	33*
COCCCN1C(=O)c2ccc(C(=O)O)cc2C1=O	3	-3	7	21024*	0	6
Cc1ccc(NC(=S)NNC(=O)CSc2nnc(-c3ccc(C)cc3)n2C2CCCCC2)cc1	.	.	.	.	15	.
COc1cc(C(=S)N2CCCCC2)ccc1OCC(=O)N1CCCC1	5	-5	14	4046	-14	0
Cc1nc2ccc(C(=O)N3CCN(C(=O)C(Cl)Cl)CC3)cc2n1C1CCCC1	.	.	.	.	3	.
CCOC(=O)c1ccc(NC(=O)COC)cc1	-1	-1	8	9164	-7	1
COc1ccccc1N1CCc2c(C)nc3c(OC)cccc3c21	0	1	-6	22775*	.	-2
Cn1c(=O)oc2cc(S(=O)(=O)NC3CCCCCCC3)ccc21	-3	-3	-2	16482*	-1	-1
O=C(NCc1ccccc1)c1cc(=O)nc2sc(-c3ccccc3)nn12	-7	1	0	23048*	-4	-2
O=C(Nc1ccccc1N1CCOCC1)c1ccccc1[N+](=O)[O-]	-5	0	-2	24174*	0	-2
CCn1c(=O)c2cc(C(=O)N(C)CC(OC)OC)sc2c2ccccc21	-6	38*	3	2981	-35	-3
CN1CCN(c2ccc(S(=O)(=O)N3CCCCC3)cn2)CC1	4	-7	13	2176	9	0
COc1cc(NC(C)CCCNC(C)C)c2ncccc2c1OC (centres undefined)	.	-11	-12	3707	17	1
O=C1CN(C(=O)CN2CCOCC2)C(c2ccccc2)c2cc(Br)ccc2N1 (centres undefined)	2	-4	-8	6932	-1	-1
Cc1ccc(CNn2cnnc2SCc2ccc(F)cc2)cc1	5	-3	-1	22609*	3	0
COC(=O)[C@]12C[C@H](CC(=O)N3CCSCC3)C(=O)N(Cc3ccc(Cl)cc3Cl)C1=C[C@H](C(C)C)O[C@@H]2C1CC1	.	.	.	.	12	.
CN(C)CCN1C(=O)C(=O)/C(=C(/O)c2ccc(F)cc2)C1c1ccccc1F (centres undefined)	3	-10	3	22555*	-3	1
Cc1cccc(C)c1NC(=O)c1cccn(Cc2ccc3c(c2)OC(F)(F)O3)c1=O	-1	-13	7	16867*	4	10
CN1/C(=C\C(=S)NC(=O)c2cccc(Br)c2)C(C)(C)c2ccccc21	1	16	-18	5118	-4	42*
O=C(Nc1cccc(OC(F)(F)F)c1)c1ccc(Br)o1	1	-3	-2	16998*	-8	-2
CCCOc1ccc(-c2nnc(-c3ccco3)o2)cc1	5	1	1	21565*	11	0
COC(=O)C1=C(C)N(C)C(=NCc2ccccc2C(F)(F)F)NC1c1ccc(C(F)(F)F)cc1 (centres undefined)	.	.	.	.	11	.
CSc1ccccc1NC(=O)Nc1ccc(F)c(Cl)c1	0	-3	-10	24571*	12	-4
COc1ccc(N=c2oc3cc(O)ccc3cc2C(=O)NCC2CCCO2)cc1 (centres undefined)	1	1	2	21984*	-103	?
